Where a name gives a salt, the structure may show the parent alone. ± gives the standard deviation of the averaged measurements.
Legend:
[1] = system: Saccharomyces cerevisiae BY4741 SeMeCo community; assay: mean cell size (pixel area) (pixels); higher = larger cells; settings: 10 µM; 24 h; SM minimal medium
In short: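 Harmony analysis of automated confocal images of paraformaldehyde-fixed yeast gave the mean cell pixel area per well. The yeast was a Saccharomyces cerevisiae BY4741 community carrying four plasmids, each with a fluorescent marker and each complementing one auxotrophy, incubated for 24 h in SM medium containing drug at a final 10 µM in 384-well plates. Results are averaged over 3 replicates. Same SeMeCo high-content imaging drug screen: Selleck FDA-approved drugs at 10 µM, 24 h in SM medium, 384-well plates, 3 replicates.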

[2] = system: Saccharomyces cerevisiae BY4741 SeMeCo community; assay: z-score of prototroph abundance vs DMSO median; higher = larger share of this subpopulation than in DMSO controls; settings: 10 µM; 24 h; SM minimal medium; subpopulation (auxotrophy): Prototroph
In short: (§1)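 A community of Saccharomyces cerevisiae BY4741 was built from four plasmids that each restored one auxotrophy and encoded a distinct fluorescent protein. Pre-grown overnight to OD600 1.0 and diluted to 0.3, it was dispensed at 70 µl into 384-well plates acoustically predosed with library drugs for a final 10 µM, and grown 24 h in minimal SM medium. Cells were then paraformaldehyde-fixed and imaged by automated confocal microscopy. Thresholds and autofluorescence correction came from single-auxotroph fluorescent strains, and each subpopulation's abundance was scored as a z-score relative to the vehicle-well median.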

[3] = system: Saccharomyces cerevisiae BY4741 SeMeCo community; assay: z-score of subpopulation abundance vs DMSO median, subpopulation auxotrophic for M; higher = larger share of this subpopulation than in DMSO controls; settings: 10 µM; 24 h; SM minimal medium; subpopulation (auxotrophy): M
In short: as §1

[4] = system: Saccharomyces cerevisiae BY4741 SeMeCo community; assay: z-score of subpopulation abundance vs DMSO median, subpopulation auxotrophic for L; higher = larger share of this subpopulation than in DMSO controls; settings: 10 µM; 24 h; SM minimal medium; subpopulation (auxotrophy): L
In short: as §1

[5] = system: Saccharomyces cerevisiae BY4741 SeMeCo community; assay: z-score of subpopulation abundance vs DMSO median, subpopulation auxotrophic for U; higher = larger share of this subpopulation than in DMSO controls; settings: 10 µM; 24 h; SM minimal medium; subpopulation (auxotrophy): U
In short: as §1

[6] = system: Saccharomyces cerevisiae BY4741 SeMeCo community; assay: z-score of subpopulation abundance vs DMSO median, subpopulation auxotrophic for H; higher = larger share of this subpopulation than in DMSO controls; settings: 10 µM; 24 h; SM minimal medium; subpopulation (auxotrophy): H
In short: as §1

[7] = system: Saccharomyces cerevisiae BY4741 SeMeCo community; assay: z-score of subpopulation abundance vs DMSO median, subpopulation auxotrophic for LU; higher = larger share of this subpopulation than in DMSO controls; settings: 10 µM; 24 h; SM minimal medium; subpopulation (auxotrophy): LU
In short: as §1

[8] = system: Saccharomyces cerevisiae BY4741 SeMeCo community; assay: z-score of subpopulation abundance vs DMSO median, subpopulation auxotrophic for LM; higher = larger share of this subpopulation than in DMSO controls; settings: 10 µM; 24 h; SM minimal medium; subpopulation (auxotrophy): LM
In short: as §1

[9] = system: Saccharomyces cerevisiae BY4741 SeMeCo community; assay: z-score of subpopulation abundance vs DMSO median, subpopulation auxotrophic for HM; higher = larger share of this subpopulation than in DMSO controls; settings: 10 µM; 24 h; SM minimal medium; subpopulation (auxotrophy): HM
In short: as §1

[10] = system: Saccharomyces cerevisiae BY4741 SeMeCo community; assay: z-score of subpopulation abundance vs DMSO median, subpopulation auxotrophic for HU; higher = larger share of this subpopulation than in DMSO controls; settings: 10 µM; 24 h; SM minimal medium; subpopulation (auxotrophy): HU
In short: as §1

[11] = system: Saccharomyces cerevisiae BY4741 SeMeCo community; assay: z-score of subpopulation abundance vs DMSO median, subpopulation auxotrophic for UM; higher = larger share of this subpopulation than in DMSO controls; settings: 10 µM; 24 h; SM minimal medium; subpopulation (auxotrophy): UM
In short: as §1

[12] = system: Saccharomyces cerevisiae BY4741 SeMeCo community; assay: z-score of subpopulation abundance vs DMSO median, subpopulation auxotrophic for HL; higher = larger share of this subpopulation than in DMSO controls; settings: 10 µM; 24 h; SM minimal medium; subpopulation (auxotrophy): HL
In short: as §1

[13] = system: Saccharomyces cerevisiae BY4741 SeMeCo community; assay: z-score of subpopulation abundance vs DMSO median, subpopulation auxotrophic for HLU; higher = larger share of this subpopulation than in DMSO controls; settings: 10 µM; 24 h; SM minimal medium; subpopulation (auxotrophy): HLU
In short: as §1

[14] = system: Saccharomyces cerevisiae BY4741 SeMeCo community; assay: z-score of subpopulation abundance vs DMSO median, subpopulation auxotrophic for HLM; higher = larger share of this subpopulation than in DMSO controls; settings: 10 µM; 24 h; SM minimal medium; subpopulation (auxotrophy): HLM
In short: as §1

[15] = system: Saccharomyces cerevisiae BY4741 SeMeCo community; assay: z-score of subpopulation abundance vs DMSO median, subpopulation auxotrophic for HUM; higher = larger share of this subpopulation than in DMSO controls; settings: 10 µM; 24 h; SM minimal medium; subpopulation (auxotrophy): HUM
In short: as §1

[16] = system: Saccharomyces cerevisiae BY4741 SeMeCo community; assay: z-score of subpopulation abundance vs DMSO median, subpopulation auxotrophic for LUM; higher = larger share of this subpopulation than in DMSO controls; settings: 10 µM; 24 h; SM minimal medium; subpopulation (auxotrophy): LUM
In short: as §1

[17] = system: Saccharomyces cerevisiae BY4741 SeMeCo community; assay: z-score of subpopulation abundance vs DMSO median, subpopulation auxotrophic for HLUM; higher = larger share of this subpopulation than in DMSO controls; settings: 10 µM; 24 h; SM minimal medium; subpopulation (auxotrophy): HLUM
In short: as §1

SMILES | mean cell size [1] | z-score of prototroph abundance [2] | z-score of subpopulation abundance [3] | z-score of subpopulation abundance [4] | z-score of subpopulation abundance [5] | z-score of subpopulation abundance [6] | z-score of subpopulation abundance [7] | z-score of subpopulation abundance [8] | z-score of subpopulation abundance [9] | z-score of subpopulation abundance [10] | z-score of subpopulation abundance [11] | z-score of subpopulation abundance [12] | z-score of subpopulation abundance [13] | z-score of subpopulation abundance [14] | z-score of subpopulation abundance [15] | z-score of subpopulation abundance [16] | z-score of subpopulation abundance [17]
C#C[C@]1(O)CC[C@H]2[C@@H]3CCc4cc(OC5CCCC5)ccc4[C@H]3CC[C@@]21C [Quinestrol] | 12.4 ± 0.25 | -0.35 | 0.32 | 1.42 | -0.2 | 0.33 | 1.93 | -0.07 | 0.17 | 0.41 | -0.33 | 0.28 | 0.72 | 0.37 | 0.52 | 0.36 | 0.63
Cc1cc(-c2ccc(/N=N/c3ccc4c(S(=O)(=O)O)cc(S(=O)(=O)O)c(N)c4c3O)c(C)c2)ccc1/N=N/c1ccc2c(S(=O)(=O)O)cc(S(=O)(=O)O)c(N)c2c1O [Evans Blue] | 13.5 ± 0.98 | -9.18 | -14.3 | -1.65 | 1.78 | – | 4.41 | -5.69 | -7.3 | 10.3 | -9.56 | 8.09 | 429 | -2.86 | -6.59 | -5.24 | -2.52
COc1cc(N)c(Cl)cc1C(=O)NC1CCN(CCCOc2ccc(F)cc2)CC1OC (centres undefined) [Cisapride hydrate] | 12.52 ± 0.044 | -0.46 | 0.32 | -0.75 | 0.95 | – | 0.83 | -0.23 | 0.29 | 1.34 | 0.98 | -0.17 | 0.05 | 0.12 | 0.84 | -0.28 | -0.3
CN1CCN(CCCN2c3ccccc3Sc3ccc(Cl)cc32)CC1 [Prochlorperazine dimaleate salt] | 12.4 ± 0.15 | -0.98 | 0.75 | 0.41 | -0.36 | 1.05 | -0.07 | 0.75 | 1.58 | 0.89 | 0.65 | 0.69 | 0.49 | 0.12 | 1.51 | 1.88 | 0.48
CCCCOc1cc(C(=O)OCCN(CC)CC)ccc1N [Oxybuprocaine HCl] | 12.6 ± 0.3 | -0.08 | 0.72 | 0.22 | -0.29 | -0.22 | -0.72 | 0.31 | 0.19 | 0.6 | -0.55 | 0.21 | -0.16 | 1.25 | 0.57 | 0.25 | 0.34
OC[C@H]1O[C@H](OCC2O[C@@H](O)[C@H](O)[C@@H](O)[C@@H]2O)[C@H](O)[C@@H](O)[C@H]1O (some centres undefined) [Melibiose] | 12.5 ± 0.29 | -0.13 | 0.28 | 0.1 | 0.61 | – | 0.81 | -0.85 | -0.15 | 0.74 | 0.56 | – | -0.58 | 1.11 | 0.46 | 0.14 | 1
CSc1nc2cc(Cl)c(Oc3cccc(Cl)c3Cl)cc2[nH]1 [Triclabendazole] | 13.1 ± 0.54 | 1.8 | -9.19 | -0.07 | -0.92 | – | 0.92 | -2.65 | -3.03 | 2.73 | -5.17 | 3.65 | 2.64 | 7.41 | -1.46 | 1.09 | 4.69

— the supplement of paper PMC8975748
